Results taken from PubChem BioAssay AID2275 (Broad Institute, 2010).
The campaign covered roughly 30,000 compounds. About 190 (0.63%) were called active. The full list was thinned out, with actives kept by preference. Values without a mark were called inactive. Rule as the data show it: active = viability loss activity score above about 50%; inconclusive = no clear call, values can overlap the other calls; inactive = below about 35%.

Assay: cytotoxicity in HRASV12-transformed BJ fibroblasts – cell-based, luminescence, CellTiterGlo ATP, primary screen (AID 2275);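 also: higher score means fewer live cells and less ATP luminescence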
Details: BJeLR fibroblasts viability, 48 h, stronger effect = higher value, HRASV12, hTERT and SV40 LT/ST transformed, concentration not given here
Work on `COc1ccc(S(=O)(=O)N(C)C[C@H]2Oc3ccc(NS(C)(=O)=O)cc3C(=O)N([C@H](C)CO)C[C@H]2C)cc1` yielded a viability loss activity score of 4.8%.
Work on `CCCN(CCC)Cc1c(O)ccc2c(=O)c(-c3ccccc3)coc12` yielded a viability loss activity score of 3.33%.
`O=C1c2ccccc2C(=O)N1CCCC(=O)n1ccc2ccccc21` gave a viability loss activity score of -4.38%.
`CC1C=CCC2C(=O)N(c3cccc(Cl)c3)C(=O)C12` (stereo not given) gave a viability loss activity score of 0.408%.
In the case of `Cc1ccc(S(=O)(=O)N2CCCC2)cc1-c1nnc2c3ccccc3c(C)nn12`, the viability loss activity score is reported as 2.21%.
In the case of `Cc1cc(C)n(-c2ccc(-n3cccc3/C=C(/C#N)S(=O)(=O)c3ccccc3)cc2)n1`, the viability loss activity score is reported as 1.25%.
`CCOC(=O)CCN1N=C(c2ccc(CC)cc2)CCC1=O` showed a viability loss activity score of -3.96%.
Work on `Nn1c(C(=O)N2CCCC2)nc2ccccc2c1=O` yielded a viability loss activity score of -0.611%.
In the case of `Cc1ccc2nc(-c3ccc(NC(=O)C4CCC4)cc3)sc2c1`, the viability loss activity score is reported as -1.59%.
`CCN(C(=O)CSc1nc2ccccc2c2nc3ccccc3n12)c1cccc(C)c1` gave a viability loss activity score of 0.323%.
Work on `Cc1ccc(S(=O)(=O)N(CC(=O)Nc2ccc3c(c2)OCCO3)C2CCCCC2)cc1` yielded a viability loss activity score of -4.45%.
For `CC(C)(C)C1=CC(=Nc2ccccc2N)C=C(C(C)(C)C)C1O` (stereo not given), the viability loss activity score was -0.524%.
Work on `O=C(Nc1cccc(-c2nc3ccccc3o2)c1)c1cccc(OCc2ccccc2)c1` yielded a viability loss activity score of 10.7%.
For `Cc1ccc2c(c1)N(CCC(=O)NC1CCC(C)CC1)C(=O)CO2` (stereo not given), the viability loss activity score was -1.39%.
Compound `Cc1noc(C)c1NC(=O)Nc1ccc2c(c1)C(=O)N([C@H](C)CO)C[C@H](C)[C@H](CN(C)Cc1ccc(-c3ccccc3)cc1)O2` has a viability loss activity score of -1.86%.
With `CC(C)(C)c1cc(C(=O)Oc2ccc(Cl)cc2)n(Cc2ccccc2)n1` the viability loss activity score was 4.03%.
Compound `CCCCS(=O)CSc1nc(-c2ccc(OC)cc2)cc(-c2ccccc2)c1C#N` (stereo not given) has a viability loss activity score of -8.8%.
`C=CCSc1nnc2n1CCCN2C(=O)Nc1cccc(Cl)c1` showed a viability loss activity score of -3.59%.
For `Cc1ccc(S(=O)(=O)Nc2ccc3c(c2)C(=O)N([C@@H](C)CO)C[C@@H](C)[C@@H](CN(C)S(=O)(=O)c2ccc(C)cc2)O3)cc1`, the viability loss activity score was 3.23%.
`Cc1cc(C)c2c(c1)CC(C)(C)c1[nH]c(-c3ccccc3)nc1-2` showed a viability loss activity score of -0.635%.
With `CC(=O)NN1C(=O)c2ccccc2NC1c1ccccc1` (stereo not given) the viability loss activity score was -1.21%.
Compound `O=C1/C(=C/c2cccc(Br)c2)SC(=S)N1CC(=O)N1CCCc2ccccc21` has a viability loss activity score of -6.26%.
`O=C(O)c1ccc(CNCCc2ccccc2)s1` gave a viability loss activity score of 0.164%.
In the case of `N=c1n(CC(=O)c2ccc(Cl)c(Cl)c2)c2ccccc2n1Cc1ccccc1`, the viability loss activity score is reported as 0.84%.
`O=c1n(Cc2ccccc2)c2ccccc2n1Cc1ccccc1` gave a viability loss activity score of 6.4%.
`O=C1CC(c2ccc(F)cc2)CC(O)=C1C=NCCN1CCN(C(=S)Nc2ccccc2)CC1` (stereo not given) showed a viability loss activity score of 8.57%.
`CC(C)NC(=O)Nc1ccc2c(c1)C(=O)N([C@@H](C)CO)C[C@H](C)[C@H](CN(C)S(=O)(=O)c1cccs1)O2` gave a viability loss activity score of -2.18%.
`COCc1cc(C)nc2sc(C(N)=O)c(N)c12` showed a viability loss activity score of 6.31%.
With `CCC1CCCCN1C(=O)c1ccc(F)cc1` (stereo not given) the viability loss activity score was 5.08%.
Compound `C=C1SC(Nc2ccc(C)cc2)=NC1(C)C` has a viability loss activity score of 0.0102%.
`Cc1cccc[n+]1C/C=C\c1ccccc1` gave a viability loss activity score of 13.2%.
`COC(=O)C1=C(C)NC2=C(C(=O)c3ccccc32)C1c1ccc(OC)cc1` (stereo not given) showed a viability loss activity score of -2.35%.
With `CCOC(=O)c1cccc(NC(=O)CCOc2ccccc2)c1` the viability loss activity score was 2.1%.
`Cc1cc(Nc2ccc(Cl)cc2)c2ccccc2n1` gave a viability loss activity score of 12.6%.
`COc1cc2c(cc1OC)C1CN3CCc4cc(OC)c(OC)cc4C3CN1CC2` (stereo not given) showed a viability loss activity score of 18.2%.
`CC(c1ccccc1)N1C(=O)c2ccccc2C1Nc1ccc(F)cc1` (stereo not given) showed a viability loss activity score of -2.92%.
With `Cc1noc(C)c1S(=O)(=O)Nc1ccc2c(c1)C(=O)N([C@@H](C)CO)C[C@H](C)[C@H](CN(C)Cc1ccc(C(=O)Nc3ccccc3N)cc1)O2` the viability loss activity score was 6.72%.
Work on `Cc1ccc(OCC(=O)Nc2ccc(-c3nn4c(C)nnc4s3)cc2)cc1` yielded a viability loss activity score of -1.91%.
`O=C(O)C1=NN(c2ccccc2)C(=O)/C1=C/c1cccs1` gave a viability loss activity score of 5.24%.
Work on `CCCn1cc(SCC(=O)N2CCc3ccccc32)c2ccccc21` yielded a viability loss activity score of 1.29%.
Work on `Cc1ccc(NC(=S)Nc2ccc(C)cc2)cc1` yielded a viability loss activity score of 2.21%.
`CC1=C(C(=O)Nc2ccccc2Br)C2(CCCCC2)OC1=O` gave a viability loss activity score of -3.85%.
`C=CCn1c(SCc2ccc(C(=O)O)cc2)nnc1-c1cccc(OC)c1` showed a viability loss activity score of -6.6%.
In the case of `CCOC(=O)C1CCN(S(=O)(=O)c2ccc(N3C(=O)CC4(CCCC4)C3=O)c(Cl)c2)CC1`, the viability loss activity score is reported as 1.47%.
Compound `C=CC[C@H]1Cc2ccccc2[C@H](CC=C)N1` has a viability loss activity score of 5.12%.
Work on `COc1ccc(S(=O)(=O)NCCN2CCOCC2)cc1-c1nnc2c3ccccc3c(C)nn12` yielded a viability loss activity score of 13.3%.
In the case of `CC(=O)Nc1ccc(Nc2c3c4c(cccc4[nH]c2=O)C(=O)c2ccccc2-3)cc1`, the viability loss activity score is reported as 59.2% (active).
`CCOC(=O)c1cc2c(C)n(-c3ccccc3)c(C)c2cc(C(=O)OCC)c1=O` gave a viability loss activity score of -1.14%.
With `Cc1ccc(CCNC(=O)C2(NS(=O)(=O)c3cccc4cccnc34)CCCCC2)cc1` the viability loss activity score was 2.11%.
For `COc1ccc2c(c1)-c1c(ssc1=S)C(C)(C)N2C(C)=O`, the viability loss activity score was 12.8%.
Compound `C[C@@H]1CN([C@H](C)CO)C(=O)c2cc(NS(C)(=O)=O)ccc2O[C@H]1CN(C)C(=O)Nc1cccc2ccccc12` has a viability loss activity score of -0.115%.
`Cc1ccc(CC2C(=O)N(c3cccc(C(F)(F)F)c3)C(=O)C2C)cc1` (stereo not given) gave a viability loss activity score of 1.06%.
Compound `Cc1ccc(Cl)cc1N(C)C(=O)c1cc2c(-c3ccc(Cl)cc3)nn(C)c2s1` has a viability loss activity score of -0.32%.
Compound `Nc1cc(=O)[nH]c2nnc(SCc3ccc(Br)cc3)n12` has a viability loss activity score of -1.86%.
With `C[C@@H]1CN([C@@H](C)CO)C(=O)c2cccc(NC(=O)Nc3ccc(C(F)(F)F)cc3)c2O[C@@H]1CN(C)S(=O)(=O)c1ccc(F)cc1` the viability loss activity score was -0.826%.
